# In PubChem BioAssay AID709 (SRMLSC, 2007):
# Among all 65,000 compounds or so, about 3,600 (5.5%) were called active.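 How the source made its calls: active means at 10 µM, mean starting fluorescence two-fold or more over control wells; inactive means the rest.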 Many of the other results were omitted from the sample, so actives are more common in it than they were.
# Assay: intrinsic fluorescence of library compounds, ex339/em460 – biochemical, MLSMR library, data from DPM-DC assay, artefact control, profiling panel (AID 709);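 further: signal is the first read of a kinetic run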
# Settings: compound autofluorescence, ex339/em460 nm, NADH buffer; at 10 µM; hits give high values; 1 = no-compound wells, NADH background
row,Structure (SMILES),fluorescence fold increase
1,O=C(NC1CCCCC1)c1ccc2c(=O)n(CC3CCCO3)c(=O)[nH]c2c1 (stereo unspecified),2.11 (active)
2,Cc1cc(=O)[nH]c(SCC(N)=O)c1C#N,1.12 (inactive)
3,CCOC(=O)c1sc(NC(=O)C(CC)Sc2nccn2C)nc1C (stereo unspecified),1.08 (inactive)
4,CC(C)CCNC(=O)C1CCCN(S(=O)(=O)c2ccc(F)cc2)C1 (stereo unspecified),1.06 (inactive)
5,CCN(CC)CCNC(=O)C1c2ccccc2C(=O)N(C)C1c1cn(C)c2ccccc12 (stereo unspecified),1.07 (inactive)
6,Cn1nc(-c2ccc(Cl)cc2)c2cc(C(=O)NCc3ccco3)sc21,2.11 (active)
7,CCOC(=O)C1CCN(C(=O)Cn2cc(C#N)c3ccccc32)CC1,1.19 (inactive)
8,CC(=O)N1CC2(C)CN(C(C)=O)CC(C)(C1)C2=O,1.11 (inactive)
9,CCN1CCN(Cc2c(O)ccc3c(=O)c(-c4ccc(OC)c(OC)c4)c(C(F)(F)F)oc23)CC1,1.18 (inactive)
10,CN1c2ccccc2-c2nc3ccccc3n2C1c1ccco1 (stereo unspecified),2.31 (active)
11,Cc1ccc(C(=O)N2CCCCCC2)cc1Br,1.08 (inactive)
12,CC12CCC(C(=O)N(CCC#N)CCC#N)(CC1=O)C2(C)C (stereo unspecified),1.07 (inactive)
13,CCC(C)(C)n1nnnc1C(c1cccs1)N1CCN(c2nc3ccccc3s2)CC1 (stereo unspecified),1.35 (inactive)
14,C=CCn1c2ccccc2c2nnc(SC(CC)C(=O)Nc3nc(C)c(C(=O)OCC)s3)nc21 (stereo unspecified),1.22 (inactive)
15,O=C(Cn1c(=S)nc2ccccn21)N1CCc2ccccc2C1,1.17 (inactive)
16,Cc1cc(C)c2c(c1)c(C)cc1nnc(SCC(=O)NCc3ccco3)n12,1.45 (inactive)
17,CSc1ccc(-c2c(C#N)c(N)nc3c2c(C)nn3-c2ccccc2)cc1,3.9 (active)
18,Cc1nn2c3ccccc3nc2n(C)c1=O,0.93 (inactive)
19,Cc1cccc(N=C2NC(=O)CS2)c1C,1.01 (inactive)
20,CCCC(=O)N1c2ccc(-c3csc(N)n3)cc2CC1C (stereo unspecified),1.13 (inactive)
21,N#CCSc1nc2ccccc2c(=O)n1-c1ccccc1,1.11 (inactive)
22,C=CCn1c(C)cc(C(=O)CN2C(=O)c3ccccc3C2=O)c1C,1.04 (inactive)
23,Cc1nc2ccccc2cc1O,2.48 (active)
24,O=C(c1ccccc1-c1ccccc1)N1CCOCC1,0.82 (inactive)

row,Structure (SMILES),fluorescence fold increase
1,CC1Oc2ccccc2N(Cc2cccnc2)C1=O (stereo unspecified),1.14 (inactive)
2,CN(C)c1nc2n(c(=O)n1)CCO2,1.07 (inactive)
3,COCCCn1c(CCC(=O)O)ccc1-c1ccc(F)cc1,3.84 (active)
4,CO/N=C(\C(=O)N[C@@H]1C(=O)N2C(C(=O)O)=C(COC(C)=O)CS[C@H]12)c1csc(N)n1 (stereo in doubt),1.08 (inactive)
5,Cc1ccc(Cn2ccc(NC(=O)c3cc(C(C)C)on3)n2)cc1,1.08 (inactive)
6,COc1ccc2[nH]c(=O)c(CN(CC3CCCO3)C(=O)Nc3ccccc3)cc2c1 (stereo unspecified),2.91 (active)
7,CCNCc1cc2cc(C)ccc2[nH]c1=O,1.39 (inactive)
8,Cc1ccc2[nH]c(=O)c(COC(=O)c3ccccn3)cc2c1,1.42 (inactive)
9,Cc1nc(SCC(=O)Nc2cc(C)on2)c2c(C)c(C)sc2n1,1.11 (inactive)
10,CC1(C)Oc2ccc3ccc(=O)oc3c2/C(=C/NCCO)C1=O,1.05 (inactive)
11,O/N=C(\c1ccc2c(c1)OCCO2)C1CCCCC1,1.08 (inactive)
12,O=C(Nc1ncc2c(n1)CC(c1ccco1)CC2=O)c1ccc(Cl)cc1 (stereo unspecified),1.05 (inactive)
13,COc1cc2[nH]c(=O)n(CCC(=O)NC3CCN(Cc4ccccc4)CC3)c(=O)c2cc1OC,1.46 (inactive)
14,Cn1c(=O)c2c(nc(OCc3cccnc3)n2Cc2ccccc2)n(C)c1=O,1.09 (inactive)
15,Cn1c(=O)[nH]c(=O)c2c1nc(CN1CCN(c3ccccc3F)CC1)n2CCc1ccccc1,1.09 (inactive)
16,C=CCn1c(C(C)NC(=O)CC)nc2ccccc21 (stereo unspecified),1.1 (inactive)
17,Cn1c(=O)c2cn(-c3cccc4ccccc34)cc2n(C)c1=O,1.28 (inactive)
18,CCN(CC(=O)NCc1cccs1)c1nnnn1-c1ccccc1,1.04 (inactive)
19,Cn1c(Cc2csc(N)n2)nnc1SC/C=C/c1ccccc1,1.1 (inactive)
20,O=C(O)Cc1ccc(NC(=O)C2CCCCC2C(=O)O)cc1 (stereo unspecified),1.09 (inactive)
21,CCOC(=O)c1cc(-c2ccc(Cl)s2)nc2c1c(C)nn2C,3.19 (active)
22,Cc1ccc(-c2c3c(=O)n(C)c(=O)n(C)c3cn2-n2cnnc2)cc1,1.07 (inactive)
23,CCOc1ccccc1NC(=O)CCN1CCN(S(=O)(=O)c2ccc(OC)cc2)CC1,1 (inactive)
24,CCCC(=O)N(CCc1ccccc1)Cc1nc2ccccc2c(=O)[nH]1,1.13 (inactive)

row,Structure (SMILES),fluorescence fold increase
1,CCOC(=O)c1nc(-c2ccc3c(c2)OCO3)[nH]c1C,1.4 (inactive)
2,CCc1c(C)nc2cc(-c3cccs3)[nH]n2c1=O,2.07 (active)
3,CCOc1ccc(Nc2oc(Cc3ccccc3)nc2C#N)cc1,1.13 (inactive)
4,CCc1ccc2oc(=O)cc(CN3CCCCC3C)c2c1 (stereo unspecified),1.11 (inactive)
5,COC(=O)C(C)C1Sc2ccccc2NC1=O (stereo unspecified),1.01 (inactive)
6,Cc1cc(=O)n(C)c(=O)n1CCCNc1ccccc1,1.05 (inactive)
7,Cc1ccnc(N2CCN(C(=O)CSc3nc4ccccc4nc3N3CCCCC3)CC2)c1,1.18 (inactive)
8,Cc1ccc2cc3cc(C(=O)N4CCCCCC4)oc3nc2c1,3.22 (active)
9,CCn1c(COc2ccccc2)nnc1SCC(=O)Nc1ccc2c(c1)OCCO2,1.12 (inactive)
10,CCOC(=O)N1CCN(Cc2oc(CO)cc(=O)c2O)CC1,1.04 (inactive)
11,CCOC(=O)CSc1nccc(N(C)C)c1C#N,1.09 (inactive)
12,Fc1ccc(-c2ccc(-c3nn4c(-c5ccco5)nnc4s3)o2)cc1,1.49 (inactive)
13,COc1ccc(N2C(=O)CCC(C(=O)Nc3ccccn3)C2c2ccc(OC)c(OC)c2)cc1 (stereo unspecified),0.92 (inactive)
14,CCOc1ccc(-c2nnc3ccc(SC)nn23)cc1,1.17 (inactive)
15,COc1cccc(-n2cc(C(=O)O)c3ccccc3c2=O)c1,1.36 (inactive)
16,Cc1ccccc1NC(=O)c1ccccc1,1.09 (inactive)
17,O=c1oc2c(CN3CCCCC3)c(O)ccc2c2c1CCCCC2,2.34 (active)
18,Cc1c(C(=O)Nc2ccccc2Cl)oc2ccc(S(=O)(=O)N3CCC4(CC3)OCCO4)cc12,3.37 (active)
19,O=C(O)CC(c1ccccc1)n1cnnn1 (stereo unspecified),1.14 (inactive)
20,Cc1ccc(OCC(=O)Nc2ccc(-c3nc4ncccc4o3)cc2)cc1,3.7 (active)
21,Cc1cc(NC(=O)c2cccc(N3C(=O)CCC3=O)c2)no1,1.09 (inactive)
22,Cc1cc(C)c(C#N)c(SCc2ccc3c(c2)OCO3)n1,1.09 (inactive)
23,CCOC(=O)c1cnc(-n2nc(C)cc2C)nc1-n1nc(C)cc1C,1.13 (inactive)
24,C=CCSc1nc2c(c(=O)[nH]1)C(C(C)C)C(C#N)=C(N)O2 (stereo unspecified),1.06 (inactive)

row,Structure (SMILES),fluorescence fold increase
1,COc1ccc2c3c(c(=O)oc2c1OCC(=O)C(C)(C)C)CCCC3,2.12 (active)
2,CCN(CC)S(=O)(=O)c1ccc2[nH]cc(C(=O)NCCc3ccccc3)c(=O)c2c1,1.58 (inactive)
3,COc1ccc(-c2[nH]nc3c2C(c2ccncc2)C(C#N)=C(N)O3)cc1 (stereo unspecified),1.04 (inactive)
4,CSc1nnc(-c2ccncc2)n1CCCN1CCCC1=O,0.81 (inactive)
5,CCOC(=O)c1ccc(NC(=O)CSc2ncccn2)cc1,1.02 (inactive)
6,COC(=O)C(NC(C)=O)(Nc1nc2c(s1)CCCC2)C(F)(F)F (stereo unspecified),1.04 (inactive)
7,COc1ccc(N(Cc2cc3cc(OC)ccc3[nH]c2=O)S(C)(=O)=O)cc1,3 (active)
8,CCOc1cc(C(=S)N2CCOCC2)ccc1O,1.04 (inactive)
9,CN(C)CCCNC(=O)c1ccc2[nH]c3ccccc3c2c1,3.36 (active)
10,Cc1cc(C)c2c(n1)nn1c(-n3ccnc3)cc(C)nc21,3.27 (active)
11,CCOC(=O)c1c(NC(=O)c2cccs2)sc(C)c1C,1.74 (inactive)
12,COc1cccc(NC(=O)CN(C)S(=O)(=O)c2ccc(C)cc2)c1,1.1 (inactive)
13,CCCCC(=O)Nc1ccc2c(c1)OCCO2,1.08 (inactive)
14,Cc1cc(C)nc(NC(=O)C(C)N2C(=O)c3ccccc3C2=O)n1 (stereo unspecified),1.09 (inactive)
15,O=C(CSc1nc2c(cnn2-c2ccc(F)cc2)c(=O)[nH]1)N1CCCCCC1,1.11 (inactive)
16,CC(C)(C)c1nc(NCC2CCCO2)c2nnn(Cc3ccccc3)c2n1 (stereo unspecified),1.16 (inactive)
17,CCCCOc1ccc(Cl)cc1CSc1nncn1N,1.07 (inactive)
18,COc1ccc(OC)c2sc(NC(=O)C3COc4ccccc4O3)nc12 (stereo unspecified),1.19 (inactive)
19,O=c1cc(-c2ccccc2)nc(N2CCCCC2)[nH]1,1.26 (inactive)
20,O=C(Nc1ccccc1N1CCN(C(=O)c2ccccc2)CC1)c1ccc2c(c1)OCO2,1.1 (inactive)
21,CC(=O)Oc1ccc2c(C)c(CC(C)O)c(=O)oc2c1 (stereo unspecified),3.67 (active)
22,c1ccc2[nH]c(-c3nc4ccccc4[nH]3)nc2c1,2.21 (active)
23,O=C(Nc1ccc(S(=O)(=O)N2CCCCC2)cc1)c1cnccn1,1.14 (inactive)
24,CC(C)C1C2=C(CC(C)(C)CC2=O)ON1c1ccccc1 (stereo unspecified),1.9 (inactive)
